From the supplement of paper PMC12669032
A number with no mark means an inactive call.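 How the source made its calls: active = AUC reduced over 20% with Padj below 0.05 in at least 2 of 3 replicates; inactive = otherwise.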

Tests used:
Assay in all cases: growth AUC relative to DMSO control (median of replicates) (fraction); higher = more growth (less inhibition), active = hit call of the paper
Conditions in all cases: 20 µM; 24 h
[1] = test system: Akkermansia muciniphila
Outline: (§1)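 Gut bacterial monocultures were grown anaerobically at 37 °C in mGAM, starting at OD600 0.05, with 20 µM compound (1% DMSO) in round-bottom 96-well plates under pierced gas-permeable seals. OD600 was read hourly for 24 h. Area under the growth curve (minimum OD set to 0) was normalised to the plate median of DMSO controls, or to row and column medians on the industrial chemical plate. The value is the median of three biological replicates grown on separate days.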

[2] = test system: Bacteroides caccae
Outline: as §1

[3] = test system: Bacteroides clarus
Outline: as §1

[4] = test system: Bacteroides dorei
Outline: as §1

[5] = test system: Bacteroides stercoris
Outline: as §1

[6] = test system: Bacteroides thetaiotaomicron
Outline: as §1

[7] = test system: Bacteroides uniformis
Outline: as §1

[8] = test system: Bifidobacterium longum subsp. longum
Outline: as §1

[9] = test system: Clostridium difficile
Outline: as §1

[10] = test system: Collinsella aerofaciens
Outline: as §1

| SMILES | growth AUC [1] | growth AUC [2] | growth AUC [3] | growth AUC [4] | growth AUC [5] | growth AUC [6] | growth AUC [7] | growth AUC [8] | growth AUC [9] | growth AUC [10] |
| --- | --- | --- | --- | --- | --- | --- | --- | --- | --- | --- |
| COC1CCC2(CC1)NC(=O)C(c1cc(C)ccc1C)=C2O (stereo not given) | 0.863 | 0.974 | 1.05 | 1.02 | 1.12 | 1.01 | 1.01 | 1.09 | 1.02 | 1.05 |
| Nc1cccc(O)c1 | 0.979 | 1.03 | 1.02 | 1 | 0.939 | 1.03 | 1.03 | 1.06 | 1.03 | 0.998 |
| CCc1cccc(C)c1NC(=O)CS(=O)(=O)[O-].[Na+] | 0.926 | 1.03 | 0.962 | 1.03 | 0.937 | 1.01 | 0.991 | 0.975 | 1.06 | 1.11 |
| CCCCCCCCSCCO | 1.06 | 0.954 | 0.967 | 1.02 | 0.918 | 0.975 | 1 | 1.04 | 0.983 | 0.949 |
| COCC(=O)N(c1c(C)cccc1C)C(C)C(=O)O (stereo not given) | 1.09 | 0.998 | 1 | 1.01 | 1.13 | 1.04 | 0.997 | 0.951 | 0.95 | 1.08 |
| CCSC(=O)COc1ccc(Cl)cc1C | 0.952 | 0.977 | 0.982 | 0.905 | 0.997 | 0.751 (active) | 1.03 | 1.04 | 1.04 | 0.966 |
| CC(Oc1ccc(Cl)cc1Cl)C(=O)NC(C)(C#N)C(C)C (stereo not given) | 1.27 | 0.944 | 1 | 0.999 | 0.99 | 0.964 | 0.92 | 1.02 | 0.935 | 0.977 |
| COC(=O)C(C)Oc1ccc(Oc2ncc(C(F)(F)F)cc2Cl)cc1 (stereo not given) | 1.11 | 0.968 | 0.977 | 0.964 | 0.912 | 0.992 | 0.886 | 1.02 | 0.98 | 0.954 |
| CS(=O)(=O)c1ccc(C(=O)C2C(=O)C(O)CC(O)C2=O)c(Cl)c1COCC(F)(F)F (stereo not given) | 0.99 | 0.986 | 0.96 | 0.972 | 0.982 | 0.965 | 0.975 | 0.978 | 0.99 | 1 |
| CCCOC(=O)c1ccc(O)cc1 | 0.879 | 0.979 | 0.986 | 1.02 | 0.993 | 0.989 | 0.984 | 1.01 | 0.98 | 1.01 |
| c1ccc(CNc2ncnc3nc[nH]c23)cc1 | 1.07 | 1.02 | 0.992 | 0.983 | 0.995 | 1.03 | 1.06 | 0.975 | 0.932 | 1 |
| CSC(=O)c1cccc2nnsc12 | 0.851 | 1.04 | 0.997 | 0.978 | 1.07 | 0.961 | 1 | 1.04 | 1 | 1.01 |
| CN(C)C(N)=O | 1.05 | 0.949 | 0.998 | 0.982 | 1.05 | 0.99 | 0.971 | 0.973 | 1.03 | 0.977 |
| CC(C)c1cc(Oc2ccccc2)cc(C(C)C)c1NC(=S)NC(C)(C)C | 0.863 | 0.984 | 0.96 | 0.983 | 0.98 | 0.97 | 0.998 | 0.929 | 0.957 | 1.03 |
| CCOC(=O)Nc1cccc(OC(=O)Nc2cccc(C)c2)c1 | 1.05 | 0.951 | 0.948 | 0.882 | 0.932 | 0.979 | 1.02 | 1.02 | 0.966 | 0.901 |
| Cc1nc(C(F)(F)F)c(C(=O)Nc2c(Br)cc(OC(F)(F)F)cc2Br)s1 | 1.05 | 0.984 | 0.98 | 0.946 | 1.06 | 0.945 | 0.986 | 1 | 1.03 | 1.01 |
| CCNc1nc(NC(C)(C)C)nc(OC)n1 | 0.972 | 0.985 | 0.998 | 0.992 | 1.11 | 0.987 | 0.985 | 1.02 | 0.998 | 1.07 |
| Cc1ccc(Cl)cc1 | 0.981 | 0.982 | 1.03 | 1.04 | 0.936 | 1.01 | 1.01 | 0.993 | 1.04 | 1 |
| c1ccc2cc3ccccc3cc2c1 | 0.776 (active) | 0.972 | 1 | 1 | 1.01 | 0.987 | 0.999 | 0.81 | 0.997 | 0.961 |
| O=C(O)COc1cccc(Cl)c1Cl | 0.919 | 0.947 | 0.971 | 0.962 | 1.02 | 0.993 | 0.997 | 0.989 | 1 | 0.992 |
| CCCCCCCC/C=C\CCCCCCCC(N)=O | 0.936 | 0.999 | 0.991 | 0.977 | 0.875 | 0.982 | 0.998 | 0.849 | 1.01 | 0.857 |
| Cc1ccc(C)c(O)c1 | 0.958 | 1.02 | 0.98 | 1 | 0.996 | 1 | 1.01 | 1.05 | 1.01 | 1.01 |
| CC(C)CCCCCOC(=O)C(C)Oc1ccc(Cl)cc1Cl (stereo not given) | 1.14 | 1 | 1.03 | 0.954 | 0.966 | 1.04 | 0.992 | 0.969 | 1.06 | 1.02 |
| CC(C)c1nn(C(=O)NC(C)(C)C)c(=O)n1N | 0.95 | 1.04 | 0.976 | 1.02 | 1.08 | 0.976 | 1 | 0.999 | 1 | 1.05 |
| CCCCC(CC)COC(=O)COc1ccc(Cl)cc1C (stereo not given) | 1.15 | 0.995 | 0.997 | 0.977 | 0.983 | 0.987 | 0.943 | 0.986 | 0.979 | 0.907 |
| CC(C)(NC(=O)C(Br)C(C)(C)C)c1ccccc1 (stereo not given) | 0.896 | 1.01 | 0.924 | 0.995 | 0.766 | 0.971 | 1.06 | 0.84 | 1.01 | 1.01 |
| O=C(O)[C@@H](S)[C@@H](S)C(=O)O | 1.14 | 1.01 | 1.05 | 1.01 | 1.17 | 1.04 | 1.04 | 1.02 | 1.01 | 1.02 |
